High-throughput results deposited in PubChem BioAssay by National Center for Advancing Translational Sciences (NCATS).
NS1 function inh – qHTS Assay for Inhibitors of Influenza NS1 Protein Function | 270,000 compounds, 0.4% hits | AID 2326, 2010 | Potency, µM (top dose mostly 46.1 µM); further: actives are rising curves; nearly all actives have a fitted effect of over 50% in size
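Read-out: OD600 growth recovery of NS1-expressing budding yeast. Cells grown overnight at 30C in -URA glucose medium, washed, resuspended and diluted 1:100 in 2% galactose assay medium, pH 6.0. Same strain lacking NS1 served as positive control.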
Pf growth 96h – Primary qHTS for delayed death inhibitors of the malarial parasite plastid, 96 hour incubation. P. falciparum luciferase reporter growth, 96 h. Potency, µM (series often up to 28.7 µM), usual class: inhibitors. 320,000 compounds, 6.9% hits; active means well fitted inhibition curve with a large enough effect; inconclusive means small, poorly fitted or top-dose-only effect, or another doubt; inactive means no such curve, though single readings can be large or run the other way
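96 h incubation, 37 C, 5% CO2, of luciferase-reporter P. falciparum-infected RBCs (2% hematocrit, 0.05% parasitemia final) with test compounds; endpoint luminescence.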
Pf growth 48h – Primary qHTS for delayed death inhibitors of the malarial parasite plastid, 48 hour incubation | P. falciparum luciferase growth in erythrocytes, 48 h | Potency, µM (titrated, usually from 28.7 µM), most hits filed as inhibitors | 310,000 compounds, 5.9% hits; active means well fitted inhibition curve with a large enough effect; inconclusive means small, poorly fitted or top-dose-only effect, or another doubt; inactive means no such curve, though single readings can be large or run the other way
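Luminescence readout; reporter = integrated firefly luciferase in P. falciparum. RBC culture at 2% hematocrit, 0.1% parasitemia final, 37 C/5% CO2; decreased signal taken as growth inhibition.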
SARS PLpro yeast – qHTS of Yeast-based Assay for SARS-CoV PLP. S. cerevisiae expressing SARS-CoV PLpro, growth rescue. Potency, µM (highest dose often 32.9 µM), hits mostly activators. 330,000 compounds, 0.19% hits. AID 485353, 2010; further: nearly all actives have a fitted effect of over 55% in size
Hits are given with their value; – = inactive; ? = inconclusive; · = not tested or not shown; [ ] = another dose, or the depositor's remark. Only some compounds are listed: those with a hit (about 10% of all), similar ones and a draw of the others. Unless noted, the call rests on the fitted dose curve.

SMILES	NS1 function inh	Pf growth 96h	Pf growth 48h	SARS PLpro yeast
CN1CC(=O)N(C)c2ncn(Cc3ccccc3)c2C1=O	–	8.3µM	–	–
O=C(CN1CCCCC1)N1c2ccccc2CCc2ccccc21	–	?	·	–
Cc1ccc(-n2ncc3c2CCCC3NC(=O)CCCN2CCCCC2=O)cc1C (stereo unspecified)	–	13µM	–	–
Cc1nn(C)c(C)c1CN(Cc1nc(CCC(C)C)no1)C(C)C	–	–	?	–
C=CCn1c(SCC(=O)/C(C#N)=C(\C)N)nc2sc(CC)cc2c1=O	–	10µM	?	–
FC(F)(F)c1cccc(-c2ccn3ncnc3n2)c1	·	–	–	–
Cc1cc(C)cc(NC(=O)c2ccc(NC3=NC4CS(=O)(=O)CC4S3)cc2)c1 (stereo unspecified)	–	–	–	–
CC1Cn2c(nnc2-c2cc3ccccc3cc2O)S1 (stereo unspecified)	–	·	1.7µM	–
Oc1cc2c(cc1CN1CCN(c3cccc(C(F)(F)F)c3)CC1)CCC2	–	1.17µM	1.65µM	–
COc1cc(NC(=O)CSc2nnc(-c3cc(C)on3)o2)cc(OC)c1	?	–	–	–
Clc1ccc(Nc2ncnc3ccc(Br)cc23)cc1	–	4.1µM	7.4µM	–
CC(=O)c1c(C)[nH]c(C(=O)C(C)Sc2nnc(NC3CC3)s2)c1C (stereo unspecified)	·	9.28µM	13.1µM	–
COc1ccc(N2C(=O)CC(Cc3ccccc3OC)C2=O)cc1 (stereo unspecified)	–	?	–	–
COc1ccc(NC(=O)N(Cc2cc3cc(C)ccc3[nH]c2=O)CC2CCCO2)cc1 (stereo unspecified)	?	–	3.3µM	–
O=C(O)c1c(NC(=O)N2CCOCC2)sc2c1CCCC2	–	–	–[0.00184 µM]	–
Cc1ccc(S(=O)(=O)Cn2nnnc2C(CC(C)C)N2CCN(C3CCCC3)CC2)cc1 (stereo unspecified)	–	–	?	–
COc1ccc(C)cc1NC(=O)C1CCCN(S(=O)(=O)c2cccnc2)C1 (stereo unspecified)	–	–	–	–
N#C/C(=C(/O)CO/N=C/c1ccccc1Cl)c1nc2ccccc2[nH]1	–	–	–	–
CC(C)(C)NC(=O)Cn1nnc(-c2ccc(OCc3c(F)cccc3Cl)cc2)n1	–	?	?	–
COc1ccc(C(=O)Nc2cccc(S(=O)(=O)NC3=NCCC3)c2)cc1OC	·	·	·	–
CCNC(=S)NCCN1CCCCC1	–	11.7µM	·	–
CC(=O)Nc1ccc(-c2nnn(CC(=O)c3ccc(F)cc3)n2)cc1Cl	–	13µM	?	–
Oc1[nH]c2ccccc2c1N=NC(=S)NCCc1ccccc1	–	–	–	–
Cc1ccccc1N(C(=O)c1snc(C(N)=O)c1N)C(C(=O)NCc1ccccc1)c1ccc(O)cc1 (stereo unspecified)	–	–	?	–
CCCCN1C(=O)C(=O)N(CC(=O)Nc2cc(S(=O)(=O)N(C)C)ccc2C)C1=O	·	–	–	–
SMILES	NS1 function inh	Pf growth 96h	Pf growth 48h	SARS PLpro yeast
CCOc1ccc(-n2c(SCC(=O)Nc3cc(C)on3)nnc2-c2c[nH]c3ccccc23)cc1	–	5.9µM	·	–
C=CCn1c(SCC(=O)NCCCC)nc2scc(-c3ccco3)c2c1=O	–	?	13.1µM	–
CCOc1ccc(S(=O)(=O)Nc2cc(S(=O)(=O)N(CC)CC)ccc2N2CCCC2)cc1	–	1.3µM	7.4µM	–
O=[N+]([O-])c1ccc(-c2csc(Nc3ccccc3)[n+]2Cc2ccccc2)cc1	–	?	5.22µM	–
CCCCN(C)CCNC(=O)c1c[nH]c2ccc(S(=O)(=O)N(CC)CC)cc2c1=O	–	–	3.7µM	–
O=C1CS/C(=N/N=C/c2ccncc2)N1	–	14.7µM	?	–
Cc1nnc(SCc2cnc(-c3ccc(C(C)C)cc3)s2)n1C	–	12µM	–	–
CC1CC(C)CN(S(=O)(=O)c2cccc(C(=O)N3CCN(c4ccc(F)cc4)CC3)c2)C1 (stereo unspecified)	·	?	11.7µM	–
O=C(CN1CCN(C(=O)c2ccccc2)CC1)Nc1cc(S(=O)(=O)N2CCCC2)ccc1Cl	·	?	10.4µM	–
CCOc1ccc(S(=O)(=O)N2CCN(C(=O)c3ccccc3Cc3ccccc3)CC2)cc1	·	?	?	–
COc1cccc(N2CCN(C(=O)c3ccc(CS(=O)c4ccc(Cl)cc4)o3)CC2)c1 (stereo unspecified)	–	13µM	?	–
CC(c1ccccc1)N1CC(C(=O)N2CCN(Cc3ccc(C#N)cc3)CC2)CC1=O (stereo unspecified)	·	–	–	–
CCOC(=O)[C@H]1[C@H]2COc3ccccc3[C@@H]2N2C(=O)c3cc(Cl)ccc3NC(=O)[C@@]12C	·	12µM	10µM	–
NC/C=C\C(=O)O	–	·	·	·
Cc1cc(C)n(CCN(C)c2nc3nonc3nc2NC2CC2)n1	–	–	–	–
CC1(C)Cc2c(sc3c2c(=N)n(Cc2ccco2)c(=O)n3Cc2ccc(Cl)cc2)CO1	–	10µM	5.2µM	–
Cc1ccc(S(=O)(=O)N2CCC(C(=O)NC3CC3)CC2)cc1	–	–	2.33µM	–
COc1ccc(C2CC(c3ccccc3)Nc3nc(NC(=O)c4ccco4)nn32)cc1 (stereo unspecified)	–	?	·	–
CCN(CC)S(=O)(=O)c1ccc(-c2nnc(SCC(C)=O)o2)cc1	–	?	·	–
COc1ccc(N2CCN(C3CCCN(Cc4cccc(OC)c4)C3)CC2)cc1 (stereo unspecified)	–	?	–	–
COC(=O)c1cc(S(=O)(=O)N2CCC(c3cc(OC)ccc3OC)C2)c[nH]1 (stereo unspecified)	–	13.1µM	–	–
Cc1ccc(S(=O)(=O)N(C)c2ccc(C(=O)Nc3ccc(C)cn3)cc2)cc1	·	?	12µM	–
COc1ccc(Cl)cc1NC(=O)CN(C)CC(=O)Nc1cc(OC)c(OC)c(OC)c1	–	?	15µM	–
CC(=O)N1CCN(c2ccccc2NC(=O)COc2ccc(Cl)cc2Cl)CC1	–	·	10µM	–
COc1cc(Nc2cc(C)nc3ncnn23)cc(OC)c1OC	–	?	9.3µM	–
SMILES	NS1 function inh	Pf growth 96h	Pf growth 48h	SARS PLpro yeast
CCC(C)c1ccc(NC(=S)NCc2ccccc2OC)cc1 (stereo unspecified)	–	?	?	–
Cc1c(NC(=O)C(C)Oc2ccc(Br)cc2)c(=O)n(-c2ccccc2)n1C (stereo unspecified)	·	·	·	–
Cc1oc(-c2cccc(Cl)c2)nc1CN1CCC(C(=O)NC2CC2)CC1	–	–	–	–
Cc1ccc(CC(=S)N2CCOCC2)cc1	·	13µM	–	–
O=C(Nc1ccc(-c2nc3ccc(NC(=O)c4cccs4)cc3[nH]2)cc1)c1cccs1	–	·	2.6µM	–
COc1ccc(-c2csc(N(CC3CCCO3)C(=O)c3ccccc3)n2)cc1 (stereo unspecified)	·	–	?	–
OC1CC2CC[C@H](C1)N2CCCN1c2ccccc2Sc2ccc(Cl)cc21 (stereo partly specified)	–	·	·	·
